This is a sample that favours compounds with a hit; in the whole collection about 21% have one here.
NS1 inh = qHTS Assay for Inhibitors of Influenza NS1 Protein Function; Potency, µM (series often up to 46.1 µM), without a hit: top-dose activity, positive = more growth; AID 2326, 2010; actives 0.4% (n = 270,000); calls by dose curve; also: potency is read from the fitted curve at half-maximal effect; actives are rising curves; nearly all actives have a fitted effect of over 50% in size
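Recovery from NS1-induced slow growth read by OD600 in budding yeast switched to galactose assay medium (pH 6.0, -URA) at 1:100 dilution. Compound 23 nl per well; the matching strain lacking NS1 serves as control.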
Pf growth 96h = Primary qHTS for delayed death inhibitors of the malarial parasite plastid, 96 hour incubation. P. falciparum luciferase reporter growth, 96 h. Potency, µM (titrated, usually from 28.7 µM), for the others: at the highest dose activity change, negative = inhibition, most hits filed as inhibitors. actives 6.9% (n = 320,000). AID 504834, 2011; also: potency is read from the fitted curve at half-maximal effect; % is scaled to controls: 0 for no effect and ±100 for the full control effect
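96 h incubation, 37 C, 5% CO2, of luciferase-reporter P. falciparum-infected RBCs (2% hematocrit, 0.05% parasitemia final) with test compounds; endpoint luminescence.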
Sm TGR block = qHTS Assay for the Inhibitors of Schistosoma Mansoni Peroxiredoxins; Schistosoma mansoni thioredoxin glutathione reductase (TGR), Q962Y6; purified TGR, DTNB reduction, TNB absorbance 405 nm; Potency, µM (top dose mostly 114 µM), inactives show top-dose activity change, negative = inhibition, hits mostly inhibitors; actives 3% (n = 360,000); AID 485364, 2010; also: potency is read from the fitted curve at half-maximal effect; % is scaled to controls: 0 for no effect and ±100 for the full control effect; nearly all actives have a fitted effect of over 60% in size
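TGR 20 nM + NADPH 100 uM (dispensed conc.), cpd preinc 15 min RT; start with NADPH (500 uM addition) then DTNB (15 mM addition). Kinetic TNB absorbance, 405 nm filter. Four-parameter Hill fit across titration.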
Pf growth 48h = Primary qHTS for delayed death inhibitors of the malarial parasite plastid, 48 hour incubation | P. falciparum luciferase growth in erythrocytes, 48 h | Potency, µM (doses to about 28.7 µM), for the others: at the highest dose activity change, negative = inhibition, actives largely listed as inhibitors | actives 5.9% (n = 310,000); also: potency is read from the fitted curve at half-maximal effect; % is scaled to controls: 0 for no effect and ±100 for the full control effect
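Luciferase-expressing P. falciparum in infected erythrocytes (2% hematocrit, 0.1% parasitemia final) in RPMI 1640/0.5% Albumax were exposed to compound for 48 hours at 37 C, 5% CO2; growth read as luminescence.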
CHX counter = Cycloheximide Counterscreen for Small Molecule Inhibitors of Shiga Toxin. max response, %. cell reporter, cycloheximide protein synthesis inhibition counterscreen. actives 12% (n = 300,000); in the data active = max response mostly above about 13%, no sharp cut-off; inactive = mostly below about 14%; also: read at 38.3 µM for the half of the compounds with a filed dose; 0% is about no effect
Shiga toxin inh = A qHTS for Small Molecule Inhibitors of Shiga Toxin | inhibition, % at 38.7 µM | actives 9.2% (n = 290,000) | Vero cells, Shiga toxin protein synthesis inhibition reporter | AID 2315, 2010; in the data active = inhibition mostly above about 28%, no sharp cut-off; inactive = mostly below about 43%; also: 0% is about no effect
Starred values were filed as active, the others as inactive; i = inactive; ? = inconclusive; nt = no result shown; [ ] = remark or other dose. Unless noted, calls follow the shape of the dose curve; as a rule, active = well fitted curve in the direction sought with a large enough effect; inconclusive = small, poorly fitted or top-dose-only effect, or another doubt; inactive = no such curve, though single readings can be large; an effect the other way counts as inactive or inconclusive.

SMILES	NS1 inh	Pf growth 96h	Sm TGR block	Pf growth 48h	CHX counter	Shiga toxin inh
CC(Sc1nnc(Nc2ccccc2F)s1)C(=O)NC1CC1 (centres undefined)	nt	?	-5.2%	?	nt	nt
COc1ccc(-c2nnc(SCc3ccccc3F)o2)cc1OC	-12.4%	22.9%	11.7%	46.9%	21.3	52.3*
COc1cc(-c2nnc(SCc3cc(=O)oc4cc(C)ccc34)o2)cc(OC)c1OC	16.1%	?	-2.3%	?	29.0*	62.8
CCOC(=O)c1ccc(-c2c(C(=O)OCC)oc3cc(O)c(CC)cc3c2=O)o1	?	?	3.4%	10.4µM*	7.3	-9.5
Oc1cccc(C(O)CNCc2ccc(-c3ccccc3)cc2)c1 (centres undefined)	nt	4.9%	9.1%	-27.9%	-3.0	-6.1
Cc1ccc(C2C3CN(C(C)C)CC=C3C(C#N)=C(N)C2(C#N)C#N)cc1 (centres undefined)	24.5%	-0.5%	?	8.28µM*	0.2	-3.5
O=C(c1ccc(S(=O)(=O)c2ccccc2)cc1)N1CCc2ccccc2C1	-8.0%	56.2%	2.5%	-8.2%	-4.2	-4.1
CCC(Cc1ccccc1)NS(=O)(=O)c1ccc2c(c1)NC(=O)C(C)S2 (centres undefined)	-2.3%	14.7µM*	?	-31.6%	-5.2	17.6
CCOC(=O)c1c(NC(=O)c2cc(C(C)C)on2)sc(C)c1C	nt	nt	-7.2%	nt	nt	nt
COc1ccc(OCC(=O)c2c(O)c3ccccc3oc2=O)cc1	-39.0%	-2.7%[5.75 µM]	31.6µM*	9.4%	-3.3	-1.6
COc1ccc(CNC(=O)c2ccc(NC(=O)N3CCCCc4ccccc43)cc2)c(OC)c1	nt	nt	8.8%	nt	nt	nt
Cc1ccc(-c2cc(C(=O)N3CCN(c4ccccc4O)CC3)c3ccccc3n2)cc1	nt	?	-17.0%	3.29µM*	nt	nt
COc1ccc(Cc2nnc(NC(=O)c3ccc(OC)c(OC)c3)s2)cc1OC	nt	21.4%	0.0%	-10.3%	3.8	-21.0
COc1ccc2nc(N3CCN(C(=O)CS(=O)(=O)c4ccc(C)cc4)CC3)sc2c1	nt	nt	-1.4%	nt	nt	nt
CCCc1ccc(-c2cc(C(=O)N3CCN(c4ccccn4)CC3)c3ccccc3n2)cc1	25.9%	5.22µM*	-21.9%	5.7%	48.8*	31.5
CCCN(CC(=O)Nc1ccc(Cl)cc1Cl)C(=O)c1ccc(=O)[nH]c1	2.6%	2.3%	7.2%	12.3%	-2.6	-7.4
N/C(Cc1ccccc1)=N\OC(=O)c1cccc2ccccc12	-55.1%	4.65µM*	1.0%	3.29µM*	28.7*	63.9*
Cc1cccc(C)c1NC(=O)CSc1nc2ccccc2c2nc(CCc3c(C)n[nH]c3C)nn12	nt	nt	-1.0%	nt	nt	nt
Cc1c(C)c2cccnc2c2ncccc12	nt	?	-2.7%	1.85µM*	nt	nt
O=C(NCc1ccccc1)c1ccc(Cl)nc1	0.0%	-17.5%	7.7%	-61.0%	39.7*	70.4*
CSc1ncc(CN2CCc3c([nH]c4ccccc34)C2c2cccc(O)c2)cn1 (centres undefined)	-4.1%	-52.5%	-23.2%	4.15µM*	1.0	-6.9
CN1CCOCCOCCN(C)C1=O	-1.7%	44.7%	1.7%	nt	-5.4	-13.8
Clc1ccc(Nc2nc(N3CCOCC3)nc(N3CCOCC3)n2)cc1Cl	18.2%	13.1µM*	-3.7%	?	0.8	9.2
CCCc1cc(=O)n2c(nc3ccccc32)[nH]1	-30.8%	nt	-7.4%	?	17.7*	36.6
CCn1c2ccccc2c2cc(NC(=O)CSc3nnc(C4CC4)n3Cc3ccco3)ccc21	-7.4%	10.2%[5.75 µM]	7.94µM*	-44.2%	1.1	-2.5
SMILES	NS1 inh	Pf growth 96h	Sm TGR block	Pf growth 48h	CHX counter	Shiga toxin inh
Cc1[nH]c(C)c(S(=O)(=O)NCc2ccc(F)cc2)c1C(=O)N1CCCC1	-6.8%	?	0.0%	10.2%	-6.3	-2.4
O=[N+]([O-])c1ccc(-c2ccc(/C=N/Nc3nc(N4CCCC4)nc(N4CCCC4)n3)o2)cc1	nt	?	0.0%	?	-16.8	-37.3
CCOc1ccc(NC(=O)CN(C)C(=O)c2csc3c2CCCC3)cc1OCC	nt	?	-24.0%	13.1µM*	nt	nt
CC1CCN(C(=O)CN2CCSc3ccccc32)CC1	nt	nt	3.5%	nt	nt	nt
O=C(/C=C/c1ccccc1)Nc1ccc(N2CCCCC2)cc1	9.0%	-4.5%	-1.6%	8.2%	26.3*	31.1
N#Cc1c(N2CCOCC2)nc(N2CCCCC2)c2c1CCN(C1CCCCC1)C2	1.3%	1.47µM*	-20.7%	nt	-4.8	-5.5
CCOC(=O)C(CCc1ccccc1)NC(C)C(=O)N1Cc2ccccc2CC1C(=O)O (centres undefined)	nt	-7.1%	nt	-4.2%	nt	nt
CCCCNC(=O)c1ccc2c(OCC)n(CCCC)nc2c1	-11.2%	?	1.6%	-0.7%	10.7	-13.5
Cc1ccc(NC(=O)CN2CCCCCC2)cc1[N+](=O)[O-]	nt	106.3%	6.9%	0.0%	41.8*	102.8*
COc1cc(OC)cc(C(=O)NC(C)c2cnn(-c3ccccc3C)c2C)c1 (centres undefined)	-1.7%	-12.5%	nt	?	16.3	22.3
COc1ccc(Cn2nnnc2C(c2ccncc2)N2CCOCC2)cc1 (centres undefined)	-10.3%	?	25.1µM*	24.4%	-1.4	-12.8
CNc1nc(-c2ccc3c(c2)CCN3C(=O)c2ccc(F)cc2)cs1	4.0%	?	-5.9%	19.9%	44.9*	91.4*
CCOc1ccccc1NC(=O)Cc1coc2cc(C)ccc12	-122.0%	nt	-1.2%	?	7.8	5.8
COc1cc(/C=N/n2cnnc2)ccc1OCCSc1ccc(C)cc1	-16.3%	?	-0.2%	36.2%	21.6*	33.5
CCOC(=O)C1CCCN(S(=O)(=O)c2cc(OCC(=O)NC3CCCCC3)c(C)cc2Cl)C1 (centres undefined)	0.5%	0.465µM*	3.1%	nt	15.6	-14.3
COc1ccc(-c2cccc(-c3cc(=O)oc4cc5c(cc34)OCO5)c2)cc1	nt	nt	nt	nt	29.6*	i
Cc1ccc(C(=O)NC(C(=O)NC2CCCC2)c2ccccc2)cc1 (centres undefined)	17.4%	-2.9%	-14.2%	6.5%	-3.2	-1.4
COc1cccc(Nc2sc(C(=O)c3ccc(Cl)cc3)c(N)c2C(=O)NCc2ccc(C)cc2)c1	nt	nt	4.2%	nt	nt	nt
O=C(NCc1cccs1)c1cc(-c2ccc(O)cc2)on1	0.2%	-7.0%	14.5%	101.4%	42.6*	85.6*
CCC(C)N1CCN(S(=O)(=O)Cc2ccccc2)CC1 (centres undefined)	-9.1%	?	-3.0%	16.4%	0.7	-16.3
O=C(NCCc1cccc(C(F)(F)F)c1)C1CCC(=O)N(C2CC2)C1 (centres undefined)	11.9%	?	-17.6%	1.2%	1.0	-12.7
Cc1ccc(/C=N/NC(=O)Cc2cccn2C)cc1	1.3%	8.3%	?	61.3%	25.9*	45.5*
Cc1cccn2c(=O)c3cc(C(=O)NC4CCS(=O)(=O)C4)sc3nc12 (centres undefined)	-1.8%	-1.3%	0.0%	nt	-7.3	25.0

Source: PubChem BioAssay
